Experimental findings from PubChem BioAssay (Tox21) are described below.

Inconclusive results are not listed. Values without a mark were called inactive. The source made the active and inactive calls. Calls come from the whole dose curve; as a rule, active = well fitted curve in the direction sought with a large enough effect in the repeat runs; inconclusive = weak or mixed curves; inactive = no such curve, though single readings can be large; an effect the other way counts as inactive or inconclusive.

Assay [1] in a line: A CellTox Green Cytotoxicity Assay to monitor cytotoxicity in HEK293 cells - 40 hour (AID 1224871). Note: nearly all actives have a fitted effect of over 45% in size. In outline: (§1)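 Fluorescence from a DNA-binding dye excluded by viable cells was measured repeatedly in the same HEK293 wells (600 cells/well) during continuous compound exposure at 37 C. Each assay gives one read point: 0, 8, 16, 24, 32 or 40 h.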
A short description of assay [2]: qHTS RealTime-Glo MT Cell Viability Assay in HEK293 cells - 16 hour (AID 1224872). Note: nearly all actives have a fitted effect of over 50% in size. Note: potency is the fitted concentration of half-maximal effect. A digest of the protocol: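 Tox21 10K qHTS, HEK293, 600 cells/well, RealTime-Glo reagent co-dispensed with cells; 5 h preincubation, compound by pintool, 37 C, luminescence at 0–40 h.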
In general terms: Quantitative high-throughput screening tests each substance at several concentrations.

Assay [3] in a line: qHTS RealTime-Glo MT Cell Viability Assay in HepG2 cells - 8 hour (AID 1224873). Note: nearly all actives have a fitted effect of over 55% in size. In outline: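 HepG2 cells mixed with RealTime-Glo MT reagents (NanoLuc plus cell-permeant prosubstrate) were seeded at 600 cells/well, incubated 5 h at 37 C/5% CO2, then pinned with compounds in DMSO; nonlytic luminescence tracked viability during 40 h treatment.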
The nature of assay [4]: qHTS RealTime-Glo MT Cell Viability Assay in HEK293 cells - 40 hour (AID 1224874). Note: nearly all actives have a fitted effect of over 50% in size. Note: potency is the fitted concentration of half-maximal effect. The settings on record: RealTime-Glo luminescence; max response: hits give low values. In outline:
(§2)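 Luminescence, which tracks viable cell number through reduction of the prosubstrate to a NanoLuc substrate, was read over continuous 37 C culture. Cells (600/well) were premixed with reagent and rested 5 h before 23 nL of compound in DMSO was pinned.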

Assay [5] is described as follows: A CellTox Green Cytotoxicity Assay to monitor cytotoxicity in HEK293 cells - 24 hour (AID 1224875). Note: series mostly up to about 77 µM; nearly all actives have a fitted effect of over 45% in size. In outline:
as §1

Assay [6] can be described thus: A CellTox Green Cytotoxicity Assay to monitor cytotoxicity in HepG2 cells - 16 hour (AID 1224876). Note: nearly all actives have a fitted effect of over 45% in size. In outline:
(§3)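 Real-time cytotoxicity: fluorescence of a cell-impermeant cyanine dye binding DNA of dead HepG2 cells, measured repeatedly (0–40 h) during compound exposure at 37 C. Cells seeded 600/well with reagent, dosed after 5 h.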

Assay [7] can be described thus: qHTS RealTime-Glo MT Cell Viability Assay in HepG2 cells - 32 hour (AID 1224877). Note: nearly all actives have a fitted effect of over 55% in size. A digest of the protocol:
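Cells + NanoLuc/prosubstrate dispensed (600 cells/well) → 5 h at 37 C/5% CO2 → compounds in DMSO transferred → 40 h incubation at 37 C, luminescence read at 0, 8, 16, 24, 32, 40 h.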

Assay [8] is described as follows: A CellTox Green Cytotoxicity Assay to monitor cytotoxicity in HepG2 cells - 24 hour (AID 1224878). Note: nearly all actives have a fitted effect of over 45% in size. A digest of the protocol:
as §3

Assay [9] in a line: A CellTox Green Cytotoxicity Assay to monitor cytotoxicity in HepG2 cells - 40 hour (AID 1224879). Note: nearly all actives have a fitted effect of over 40% in size. A digest of the protocol: as §3
The nature of assay [10]: qHTS RealTime-Glo MT Cell Viability Assay in HEK293 cells - 0 hour (AID 1224880). In outline:
as §2
% is set by controls: 0 for no effect and ±100 for the full control effect.

`CC(C)(C)C(=O)O`: the Potency result in [1], in assay [2], in assay [3], in assay [5], in [6] and in assay [7] was “inactive” each time. The Potency result in assay [8], in assay [9] and in assay [10] was “inactive” each time. Besides, the max response in [4] is 6.48%.
Turning to `CCC(C)(O)CCC=C(C)C` (configuration not stated), the Potency entry in [1], in assay [2], in assay [3], in assay [5], in assay [6] and in assay [7] was “inactive” each time. Further, the Potency entry in assay [8], in assay [9] and in assay [10] was “inactive” throughout. Besides, the max response in assay [4] is -9.96%.
In the case of `CCC(C)=O`, the Potency entry in assay [1], in assay [2], in assay [3], in assay [5], in [6] and in assay [7] was “inactive” each time. For the same compound, the Potency entry in assay [8], in [9] and in assay [10] was “inactive” in each case. The max response in assay [4] was 15.5%.
Take `O=S1OCCO1`: the Potency result in [1], in assay [2], in assay [3], in assay [5], in assay [6] and in assay [7] was “inactive” in each case. For the same compound, the Potency entry in assay [8], in assay [9] and in assay [10] was “inactive” in each case. Also, the max response in [4] is 21%.
`Nc1ccc(Cl)cc1[N+](=O)[O-]`: the Potency result in [1], in [2], in assay [3], in assay [5], in [6] and in assay [7] was “inactive” throughout. Also, the Potency result in [8], in [9] and in assay [10] was “inactive” in each case. Also, in assay [4], the max response is 2.66%.
In the case of `O=C(C(=O)c1ccccc1)c1ccccc1`, the Potency entry in assay [1], in [2], in assay [3], in [5], in [6] and in assay [7] was “inactive” in each case. Besides, the Potency entry in [8], in [9] and in assay [10] was “inactive” throughout. Moreover, the max response in [4] is 3.7%.
As for `Cc1ccccc1N1C(=O)c2cc(S(N)(=O)=O)c(Cl)cc2NC1C` (configuration not stated), the Potency entry in assay [1], in [2], in assay [3], in [5], in assay [6] and in [7] was “inactive” in each case. The Potency entry in assay [8], in assay [9] and in [10] was “inactive” throughout. Further, in [4], the max response is -9.78%.
For the compound `O=C(NCCCN1CCOCC1)c1ccc(Cl)cc1`, the Potency result in assay [1], in [2], in assay [3], in assay [5], in [6] and in [7] was “inactive” in each case. Moreover, the Potency entry in assay [8], in assay [9] and in assay [10] was “inactive” throughout. The max response in assay [4] was 7.84%.
With `CCN(CC)CCNC(=O)c1ccc(NC(C)=O)cc1`, the Potency result in [1], in assay [2], in assay [3], in assay [5], in [6] and in assay [7] was “inactive” in each case. For the same compound, the Potency entry in [8], in assay [9] and in [10] was “inactive” throughout. The max response in assay [4] was -0.786%.
On to `C[Si](NC1CCCCC1)(NC1CCCCC1)NC1CCCCC1`, for which the Potency result in assay [1], in [2], in assay [3], in assay [5], in assay [6] and in [7] was “inactive” each time. Further, the Potency result in assay [8], in [9] and in [10] was “inactive” throughout. The max response in [4] is -24.6%.
In the case of `Cc1oc(C)c(C(=O)Nc2ccccc2)c1C`, the Potency result in [1], in [3], in assay [5], in [6], in assay [7] and in assay [8] was “inactive” throughout. The Potency result in assay [9] and in assay [10] was “inactive” in each case. For the same compound, the Potency in assay [2] was 34.7 µM (active); in [4] it was 24.5 µM (active).
In the case of `CCCOC(=O)c1ccc(N)cc1`, the Potency result in assay [1], in [2], in assay [3], in assay [5], in assay [6] and in assay [7] was “inactive” throughout. Further, the Potency entry in assay [8], in [9] and in assay [10] was “inactive” throughout. In [4], the max response was -15%.
For `Cc1cc(OI)c(C(C)C)cc1-c1cc(C(C)C)c(OI)cc1C`, the Potency entry in [1], in assay [2], in assay [3], in assay [5], in assay [6] and in [7] was “inactive” in each case. The Potency result in [8], in assay [9] and in [10] was “inactive” each time. Besides, in assay [4], the max response was -0.141%.
In the case of `CC1=NN(c2ccc(C(=O)O)cc2)C(=O)C1`, the Potency result in assay [1], in [2], in assay [3], in assay [5], in assay [6] and in assay [7] was “inactive” in each case. Moreover, the Potency result in assay [8], in assay [9] and in assay [10] was “inactive” in each case. The max response in assay [4] was -25.1%.
Take `CN1CCCN=C1/C=C/c1cccs1`: the Potency result in [1], in assay [2], in [3], in [5], in assay [6] and in [7] was “inactive” in each case. Moreover, the Potency result in assay [8], in assay [9] and in assay [10] was “inactive” each time. Further, in assay [4], the max response was 5.88%.
Take `COc1ccccc1N=Nc1c(S(=O)(=O)O)cc2cc(S(=O)(=O)O)cc(NC(C)=O)c2c1O`: the Potency result in assay [1], in assay [2], in assay [3], in [5], in [6] and in assay [7] was “inactive” throughout. Moreover, the Potency entry in assay [8] and in assay [10] was “inactive” in each case. In addition, the max response in [4] was 1.04%.
For the compound `Cc1ccnc2ccccc12`, the Potency entry in assay [1], in assay [2], in assay [3], in assay [5], in assay [6] and in assay [7] was “inactive” each time. Further, the Potency result in assay [8] and in assay [10] was “inactive” in each case. Besides, in assay [4], the max response is 6.48%.
Take `Cc1nc2ccccn2c(=O)c1CCN1CCC(C(=O)c2ccc(F)cc2)CC1`: the Potency entry in [1], in [3], in [5], in assay [6], in assay [7] and in assay [8] was “inactive” throughout. The Potency result in assay [10] is “inactive”. Besides, the Potency in assay [2] is 4.77 µM (active); in assay [4], 8.49 µM (active).
